Screens as filed in PubChem.
USP2a inh: blocks human ubiquitin-specific protease USP2a. USP2a enzymatic assay, qHTS inhibition. Potency, µM (titrated, usually from 38.3 µM), usual class: inhibitors. 60,000 tested, 0.1% active. AID 927; also: nearly all actives have a fitted effect of over 60% in size
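Coupled readout: USP2-cleaved Ub-PLA2 (20nM final) turns over NBD C6-HPC (20uM final), Ex 460nm/Em 535nm after 2.5 h, time-zero read flagging artifacts. Enzyme (20nM final, pH 8.0 Tris) given 30 min RT with compound first; NEM defines full inhibition.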
Caspase-7 inhib: blocks human caspase-7 allosterically or competitively. recombinant caspase-7, Ac-DEVD-AFC fluorescence rate. Potency, µM (titrated, usually from 57.5 µM), hits mostly inhibitors. 75,000 tested, 0.02% active; active = well fitted inhibition curve with a large enough effect in the main read-out, with a control signal flat, not every such curve was filed as active; inconclusive = small, poorly fitted or top-dose-only effect, or a change in a side signal
Target sequence (P55210 24-198 limits assumed): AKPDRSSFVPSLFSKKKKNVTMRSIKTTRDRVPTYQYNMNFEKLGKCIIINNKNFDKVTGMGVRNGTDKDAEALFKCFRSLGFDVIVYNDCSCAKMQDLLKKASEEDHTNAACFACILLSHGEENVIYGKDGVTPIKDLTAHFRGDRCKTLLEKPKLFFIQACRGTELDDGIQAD
Target sequence (P55210 207-303 limits assumed): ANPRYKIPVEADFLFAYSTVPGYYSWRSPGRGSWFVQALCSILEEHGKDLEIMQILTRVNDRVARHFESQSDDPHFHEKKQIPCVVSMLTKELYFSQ
Caspase-1 inhib: blocks human caspase-1 allosterically or competitively; P29466; Caspase-1 enzyme, Ac-WEHD-AFC fluorogenic rate; Potency, µM (highest dose often 57.5 µM), actives largely listed as inhibitors; 75,000 tested, 0.03% active; AID 900
Target sequence (P29466 120-297 limits assumed): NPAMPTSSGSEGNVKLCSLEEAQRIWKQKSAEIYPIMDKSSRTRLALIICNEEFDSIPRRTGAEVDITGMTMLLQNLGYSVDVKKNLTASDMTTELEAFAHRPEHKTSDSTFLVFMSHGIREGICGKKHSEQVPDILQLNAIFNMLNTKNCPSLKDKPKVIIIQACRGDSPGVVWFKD
Target sequence (P29466 317-404 limits assumed): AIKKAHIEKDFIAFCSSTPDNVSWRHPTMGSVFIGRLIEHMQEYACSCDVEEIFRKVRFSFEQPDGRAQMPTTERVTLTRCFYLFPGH
15-hLO inh: inhibitors of human 15-lipoxygenase (ALOX15). AID 887. 74,000 tested, 1.4% active. Potency, µM (highest dose often 57.1 µM), actives largely listed as inhibitors. purified 15hLO-1, xylenol orange hydroperoxide absorbance. P16050; also: nearly all actives have a fitted effect of over 55% in size
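Purified human 15hLO-1 (40 nM) in 25 mM Hepes pH 7.5, 0.01% Triton X-100, preincubated 15 min RT with compound, then 50 uM arachidonic acid for 6 min. Hydroperoxide read by ferrous/xylenol orange, 30 min; 573/405 nm absorbance ratio gave progress.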
15-hLO-2 inh: inhibitors of human 15-lipoxygenase 2 (ALOX15B); purified 15hLO-2, xylenol orange hydroperoxide absorbance; 110,000 tested, 0.56% active; O15296; Potency, µM (series often up to 57.1 µM), usual class: inhibitors; also: nearly all actives have a fitted effect of over 60% in size
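Purified human 15hLO-2 (50 nM final) preincubated with compounds 15 min at room temperature in 25 mM Hepes pH 7.5, 0.01% Triton X-100, then 45 uM arachidonic acid added for 90 min; hydroperoxide detected via ferrous/xylenol orange, 573/405 nm absorbance ratio.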
A number is an active result; n = inactive; u = inconclusive; x = not tested or not shown; ! = not active in a repeat; [ ] = dose if it differs, or a comment. This is one part of a sample in which hits are shown more often than they occur. Unless noted, calls follow the shape of the dose curve; as a rule, active = well fitted curve in the direction sought with a large enough effect; inconclusive = small, poorly fitted or top-dose-only effect, or another doubt; inactive = no such curve, though single readings can be large; an effect the other way counts as inactive or inconclusive.

SMILES	USP2a inh	Caspase-7 inhib	Caspase-1 inhib	15-hLO inh	15-hLO-2 inh
O=C(O)CCc1ccc(-c2ccc(F)cc2)n1CC(=O)O	n	n	n	u	n
COc1cc(Sc2ccc(C)cc2)c(OC)cc1N	n	n	n	u	10µM
Nc1cc(CN2C(=O)c3ccccc3C2=O)cc(Cl)c1O	n	n	n	10µM	u
COc1ccc(NC2CS(=O)(=O)CC2NCc2ccco2)cc1 (stereo not drawn)	n	n	n	16µM	n
N#Cc1cc(-c2ccccc2)nn1-c1ccccc1	n	n	n	16µM	n[2.29 µM]
O=C(Nc1ccc(F)cc1)N1CCN(c2ccc3nnc(-c4ccc(F)cc4)n3n2)CC1	x	x	x	x	n
O=C(NC(=S)Nc1ccc(N2CCOCC2)c(Cl)c1)C(c1ccccc1)c1ccccc1	x	x	x	x	12.6µM
COc1cccc(-c2nccc(NCc3ccccc3)n2)c1	n	n	n	13µM	n
CN=C1N[C@H](c2ccccc2)N(c2ccccc2)S1	x	n	n	0.79µM	25µM
O=c1cc(CNC2CCCCC2)c2ccccc2[nH]1	n	n	n	u	n
C[N+](C)(C)CCC(=O)c1cccc2ccccc12	n	n	n	u	u
CCCCc1ccc(/C=C2\C(=O)c3ccccc3C(O)=C2C(=O)OCC)cc1	x	x	x	x	10µM
CC[C@]1(O)C[C@H]2CN(CCc3c([nH]c4ccccc34)[C@](C(=O)OC)(c3cc4c(cc3OC)N(C=O)[C@H]3[C@@](O)(C(=O)OC)[C@H](OC(C)=O)[C@@]5(CC)C=CCN6CC[C@]43[C@H]65)C2)C1	n	n	n	u	n
CCCCCCCCC	x	n	n	n	n
O=C1c2cccc(O)c2C(=O)c2c(O[C@@H]3O[C@H](CO)[C@@H](O)[C@H](O)[C@@H]3O)cccc21	x	n[11.5 µM]	n[11.5 µM]	n[11.4 µM]	n[11.4 µM]
CCCCCCCCCCCCCCCC(=O)NCCc1ccc(O)c(O)c1	x	n	n	n	n
CNc1ccnc(-c2ccccc2C)n1	n	n	n	n	n
Clc1ccc(-c2ccc(-c3nn4c(-c5ccco5)nnc4s3)o2)cc1	n	n	n	15.8µM	x
CCOCCOC(=O)C1=C(C)Nc2ccc(C)cc2S1	n	n	n	u	16µM
CCOc1cc(-c2cc(-c3ccccc3)nc(N)c2C#N)ccc1O	x	x	x	x	n
CN1CCN(c2ccnc(-c3cccnc3)n2)CC1	n	n	n	n	n
COc1ccc(CCNC(=S)NC(=O)c2ccccc2)cc1OC	x	x	x	x	12.6µM
N#CC1=C(N)C(C#N)(C#N)C(c2cccnc2)C2CC(c3ccccc3)CC=C12 (stereo not drawn)	x	x	x	x	n
Nc1ccc(O)cc1C(=O)OCC(=O)C12CC3CC(CC(C3)C1)C2	n	n	n	13µM	5µM
CN(C(=O)c1ccccc1C(=O)O)C1CC(C)(C)NC(C)(C)C1	x	n	n	u	x
SMILES	USP2a inh	Caspase-7 inhib	Caspase-1 inhib	15-hLO inh	15-hLO-2 inh
CC(N=Cc1cccc(O)c1O)c1ccccc1 (stereo not drawn)	n	n	n	12.6µM	u
COC(=O)[C@H](Cc1ccccc1)NC(=O)C/C=C\[C@@H](C)[C@@H](CO)OC	x	n[11.5 µM]	n[11.5 µM]	n[11.4 µM]	x
CSc1nc(N)c2ncn([C@@H]3O[C@@H](COP(=O)(O)OP(=O)(O)OP(=O)(O)O)[C@@H](O)[C@H]3O)c2n1	n	n	n	n	n
COc1cccc(-c2nccc(NCc3ccc(OC)cc3OC)n2)c1	n	n	n	n	n
O=C(NC1CCCC1)C(c1ccsc1)N(Cc1ccco1)C(=O)Cc1cccs1 (stereo not drawn)	n	n	n	0.398µM	n
Nc1c(S(=O)(=O)c2cccc(Cl)c2)c2nc3ccccc3nc2n1/N=C/c1ccc(O)c(O)c1	u	n	n	16µM	u
COc1ccc(C(=O)c2cn[nH]c2-c2cc(Cl)ccc2O)cc1	n	n	n	20µM	n
O=C(O)CC[C@@H](NC(=O)c1ccccc1C(=O)O)C(=O)O	n	n	n	n	n
CC(=O)N1CCN(c2ccc(NC(=O)c3ccc4c(c3)OCCO4)cc2)CC1	n	n	n	n	n
COc1ccccc1CNc1cc(-c2ccccc2Cl)ncn1	n	n	n	n	n
Cc1ccc(/C=c2\sc3nc(-c4cccs4)nn3c2=O)o1	n	n	n	13µM	n
O=C(c1ccc(Br)o1)N1CCN(c2ccc3nnc(-c4ccccc4)n3n2)CC1	x	n	n	16µM	n
Cc1cc(C)nc(Nc2ccc(N3CCOCC3)cc2)n1	n	n	n	n	n
Cc1nc(NC2CCCCC2)c2nc(-c3ccccc3)n(CCCN3CCOCC3)c2n1	x	n	n	32µM	n
CCc1ccc(O)c(N=Cc2ccccc2O)c1	n	n	n	u	16µM
CC1CCC2C(=O)OC(CO)CN2C1c1ccc(Br)cc1 (stereo not drawn)	x	n[11.5 µM]	n[11.5 µM]	n[11.4 µM]	x
CCCCC/C=C\C/C=C\CCCCCCCC(=O)O	x	n	n	0.159µM	n
COc1ccc2c(c1)[n+]([O-])c(/C(C)=N/NC(N)=S)c(C)[n+]2[O-]	x	n[11.5 µM]	n[11.5 µM]	n[11.4 µM]	n[11.4 µM]
CC(=O)c1ccc(C2C=CC(Oc3ccc(F)cc3C)C(CO)O2)cc1 (stereo not drawn)	x	n[11.5 µM]	n[11.5 µM]	n[11.4 µM]	x
CCN(CC)CCNC(=O)CCCCn1c(=S)[nH]c2c([nH]c3ccc(OC)cc32)c1=O	n	n	n	13µM	n
Cc1ccc(OC2C(O)COC2/C=C/C#Cc2ccc(C(C)(C)C)cc2)cc1 (stereo not drawn)	x	n[11.5 µM]	n[11.5 µM]	3.16µM!	x
C=CCn1c2ccccc2c2nnc(SCN3C(=O)c4ccccc4C3=O)nc21	n[7.66 µM]	n	n	n[11.4 µM]	n
CCN(CCCNC(=O)CC1Oc2ccc(C)cc2NC1=O)Cc1ccccc1 (stereo not drawn)	x	n	n	10µM	x
C=CCn1c(=N)c(C(=O)NCCCOC)cc2c(=O)n3cccc(C)c3nc21	n	u	x	1.3µM	n
CN1CCN(c2ccnc(-c3ccoc3)n2)CC1	n	n	n	16µM	u
SMILES	USP2a inh	Caspase-7 inhib	Caspase-1 inhib	15-hLO inh	15-hLO-2 inh
COc1ccc(C(=O)N2CCC3(CCCN(c4ccc(-c5ccccc5)cc4)C3)CC2)cc1	n	n	n	n	n
COc1ccc2[nH]cc(CCNc3ncnc4ccc(-c5ccccc5C#N)cc34)c2c1	u	n	n	n	n
Cc1ccc(CNc2ccc(N3CCOCC3)cc2)s1	n	n	n	16µM	16µM
CCC(c1nnnn1Cc1ccco1)N(CCc1ccccc1)Cc1cc2cc(C)ccc2[nH]c1=O (stereo not drawn)	n	u	u	16µM	n
CC(=O)N1CCN(c2ccc(NCc3ccc(C)s3)cc2)CC1	x	n	n	10µM	13µM
Cc1ccc(O)c(-c2cc(-c3ccccc3C)[nH]n2)c1	u	n	n	15.8µM	n
COc1cccc2c1C(=O)c1c(O)c3c(c(O)c1C2=O)C[C@@](O)(C(=O)CO)C[C@@H]3OC1C[C@@H](N)[C@H](O)[C@H](C)O1 (stereo partly drawn)	x	x	x	x	n[0.0915 µM]
Nc1ccc(O)c2c(=O)cc(-c3ccccc3Cl)oc12	x	x	x	x	n[0.0915 µM]
CC1CCC(C(C)C)C2=C1C(C#N)(C#N)C(C#N)(C#N)C(c1ccccc1)N2 (stereo not drawn)	x	x	x	x	10µM
O=c1c2c([nH]c3ccccc13)C(=C1CCCC1)CC2	x	u	n	20µM	n
O=c1cc(-c2cccc(O)c2)oc2c(O)c(O)ccc12	x	n	n	u	n
CC(C)c1ccc(Cn2ccc3c4c(N)nc(NC5CC5)nc4ccc32)cc1	x	n	n	7.9µM	n
O=C1NC(c2cccs2)Nc2sc3c(c21)CCCC3 (stereo not drawn)	n	n	n	25µM	n
